KB-3-1 tox: qHTS assay for MDR1-selective chemotherapeutics: Primary screen using the parental adenocarcinoma cell KB-3-1; KB-3-1 viability, CellTiter-Glo ATP luminescence, 72 h; Potency, µM (titrated, usually from 46.1 µM), most hits filed as cytotoxic; 400,000 tested, 1.4% active; AID 1347075, 2019; further: on the % scale 0 is the no-effect control and ±100 the full control effect; nearly all actives have a fitted effect of over 60% in size
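Here the drug-naive KB-3-1 line serves as comparator for MDR sub-line selectivity; cells received compound titrations, 72 h at 37 °C, then CellTiter-Glo readout.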
SW480 rerep: A quantitative high throughput screen for small molecules that induce DNA re-replication in SW480 colon adenocarcinoma cells; 340,000 tested, 1.8% active; SW480 DNA re-replication, Hoechst DNA content imaging, 48 h; Potency, µM (highest dose often 46.1 µM), inactives show top-dose re-replication activation, usual class: activators; AID 624297, 2012; further: % of control where 0% means no effect; nearly all actives have a fitted effect of over 55% in size
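First, 250 cells per well were seeded. Next, compound or vehicle (23 nL) was pinned in, plates sat 48 hr at 37 C. Finally Hoechst was added for 40 min before fluorescence scanning.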
KB-V1 MDR tox: qHTS assay for MDR1-selective chemotherapeutics: Primary screen using the drug-selected MDR subline cells KB-V1. KB-V1 MDR cells viability, CellTiter-Glo, 72 h. Potency, µM (titrated, usually from 46.1 µM), usual class: cytotoxic. 400,000 tested, 3.4% active; further: on the % scale 0 is the no-effect control and ±100 the full control effect; nearly all actives have a fitted effect of over 60% in size
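KB-V1 cells (P-gp-expressing MDR subline of KB-3-1) in phenol-red-free DMEM with 10% FBS were exposed to library compounds over a concentration series for 72 h at 37 degrees C. Viability read by CellTiter-Glo luminescence; concentration-effect curves fitted after normalization.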
PINK1 modulator: A Quantitative High throughput Screen to Identify Chemical Modulators of PINK1 Expression; 410,000 tested, 0.2% active; AID 624263, 2012; Potency, µM (top dose mostly 76.6 µM), without a hit: at the highest dose activation (PINK1 increase), hits mostly activators; PINK1 immunofluorescence, high-content cytometry, 24 h; active means well fitted activation curve with a large enough effect; inconclusive means small, poorly fitted or top-dose-only effect; cell line not stated here; further: % of control where 0% means no effect; nearly all actives have a fitted effect of over 65% in size
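Fluorescence from anti-PINK1 antibody, together with nuclear and cell stains, was scanned on a laser-scanning cytometer. Before staining, stable-line cells were incubated 24 hours with compounds at 5 concentrations; primary antibody 12 h at 10 degrees C.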
MCF10A rereplic: A quantitative high throughput screen for small molecules that induce DNA re-replication in MCF 10a normal breast cells; MCF 10A DNA re-replication, Hoechst nuclear intensity, 48 h; 350,000 tested, 2.9% active; Potency, µM (highest dose often 46.1 µM), inactives show top-dose activity, positive = re-replication, most hits filed as activators; further: % of control where 0% means no effect; nearly all actives have a fitted effect of over 50% in size
* marks the source's active call; other numbers are inactive results; [ ] = another dose, or the depositor's remark. Compounds with a hit are over-represented: about 6.7% of the library has one in this group of screens. Unless noted, the call rests on the fitted dose curve; in most records, active means well fitted curve in the direction sought with a large enough effect; inconclusive means small, poorly fitted or top-dose-only effect, or another doubt; inactive means no such curve, though single readings can be large; an effect the other way counts as inactive or inconclusive. Potency means the concentration at half of the fitted maximal effect.

For CCOC(=O)N1CCN(c2ncc3c(n2)CC(c2ccccc2O)CC3=O)CC1 (configuration not stated) the results were KB-3-1 tox inconclusive, KB-V1 MDR tox 18.4µM* and PINK1 modulator -0.4%.
Cc1cc2cc3c(=O)[nH]c(=O)nc-3n(CC(O)C(O)C(O)CO)c2cc1C (configuration not stated) was read as KB-3-1 tox inactive, SW480 rerep 20.6µM*, KB-V1 MDR tox inactive, PINK1 modulator 1.6% and MCF10A rereplic inconclusive.
For CN1CCN(c2ccccc2NC(=O)c2ccc([N+](=O)[O-])o2)CC1 the results were SW480 rerep 2.31µM*, PINK1 modulator -0.4% and MCF10A rereplic 14.6µM*.
For CCOC(=O)c1cc(C)sc1NC(=O)CSC1=NCCS1 the results were KB-3-1 tox inactive, SW480 rerep inconclusive, KB-V1 MDR tox inactive, PINK1 modulator 1.0% and MCF10A rereplic 20.6µM*.
For Cc1cccc(-n2nc(C)c3c2NC2=C(C(=O)CCC2)C3c2ccccn2)c1 (configuration not stated) the results were KB-3-1 tox inactive, SW480 rerep 0.3%, KB-V1 MDR tox inactive, PINK1 modulator 1.5% and MCF10A rereplic -3.2%.
COc1ccccc1NC(=O)c1ccc(-c2ccc(Br)cc2)o1 was read as KB-3-1 tox 5.8µM*, SW480 rerep inconclusive, KB-V1 MDR tox 3.26µM*, PINK1 modulator 12.3% and MCF10A rereplic inconclusive.
Screening COc1ccc(NC(=O)CSc2nc3ccccc3c3nc4ccccc4n23)cc1 returned KB-3-1 tox inconclusive, SW480 rerep inconclusive, KB-V1 MDR tox inconclusive, PINK1 modulator 12.7% and MCF10A rereplic inconclusive.
For CC(C)N=C(NS(=O)(=O)c1ccccc1)C(Cl)(Cl)Cl the results were KB-3-1 tox 5.8µM*, SW480 rerep 5.8µM*, KB-V1 MDR tox 23.1µM*, PINK1 modulator 0.1% and MCF10A rereplic 5.8µM*.
Screening CCCCOc1ccc(NC2=NC3(CCCCC3)N=C(N)N2)cc1 returned KB-3-1 tox 14.6µM*, SW480 rerep 4.3%, KB-V1 MDR tox inactive, PINK1 modulator 24.1% and MCF10A rereplic inconclusive.
Screening CCOc1ccc(CCNC(=O)c2ccc3ccccc3n2)cc1OCC returned KB-3-1 tox inconclusive, SW480 rerep -7.4%, KB-V1 MDR tox inactive, PINK1 modulator 0.5% and MCF10A rereplic inconclusive.
Screening Cc1[nH]c2ccccc2c1C(=O)COC(=O)C1CC(=O)N(Cc2ccccc2)C1 (configuration not stated) returned KB-3-1 tox inactive, SW480 rerep -1.2%, KB-V1 MDR tox inactive, PINK1 modulator 1.1% and MCF10A rereplic 0.2%.
For COc1ccc(CNC(=O)Cn2cnc3c(NCc4ccccc4)ncnc32)cc1 the results were KB-3-1 tox 10.3µM*, SW480 rerep 13µM*, KB-V1 MDR tox inactive, PINK1 modulator 9.7% and MCF10A rereplic inconclusive.
`Cc1ccc2oc(=O)c3cc(C(=O)Nc4ccc(F)cc4F)sc3c2c1` gave KB-3-1 tox inactive, KB-V1 MDR tox inconclusive and PINK1 modulator 2.6%.
For CNc1oc(Cc2cccc3ccccc23)nc1C#N the results were KB-3-1 tox inactive, SW480 rerep 1.0%, KB-V1 MDR tox inactive, PINK1 modulator inconclusive and MCF10A rereplic inconclusive.
`CN1N=C2c3ccccc3CCC2C1c1ccc(F)cc1` (configuration not stated) gave KB-3-1 tox inactive, SW480 rerep -20.1%, KB-V1 MDR tox inactive, PINK1 modulator 2.4% and MCF10A rereplic 8.0%.
Screening N#CC1=C(Nc2ccccc2)SC=C(c2ccc(Cl)c(Cl)c2)N=C1N1CCOCC1 returned KB-3-1 tox inactive, SW480 rerep -0.4%, KB-V1 MDR tox inactive, PINK1 modulator 2.9% and MCF10A rereplic 16.4µM*.
For C[C@H]1CN([C@@H](C)CO)C(=O)CCCn2nncc2CO[C@H]1CN(C)C(=O)Nc1cccc2ccccc12 the results were KB-3-1 tox inactive, KB-V1 MDR tox inactive and PINK1 modulator 1.8%.
CCc1c(C(=O)NCCc2ccc(OC)c(OC)c2)[nH]c(C)c1C(C)=O was read as KB-3-1 tox inactive, SW480 rerep -0.5%, KB-V1 MDR tox 14.6µM*, PINK1 modulator 11.4%[38.3 µM] and MCF10A rereplic 19.4%.
Screening CCOc1ccccc1CNC(=O)c1cccn1-c1nnc(N2CCCC2)s1 returned KB-3-1 tox inactive, KB-V1 MDR tox inactive and PINK1 modulator 2.1%.
O=C(CSC(=S)N1CCCC1)N(Cc1nnc(-c2ccccc2Cl)o1)C1CC1 was read as KB-3-1 tox inactive, SW480 rerep -5.3%, KB-V1 MDR tox 4.61µM*, PINK1 modulator 0.2% and MCF10A rereplic 0.2%.
COCC(=O)N1CCC2(CC1)CCN(c1ccncc1)CC2 was read as PINK1 modulator -0.7%.
COc1ccc(C2NN=C(c3ccc(C)cc3)S2)cc1 (configuration not stated) was read as KB-3-1 tox inactive, SW480 rerep -13.1%, KB-V1 MDR tox inactive, PINK1 modulator 7.0% and MCF10A rereplic 0.4%.
Cc1cccc(CNc2nc(-c3cccc(NS(C)(=O)=O)c3)nc3ccccc23)c1 was read as PINK1 modulator 0.5%.
`Cc1nc(Cn2c3ccc(NC(=S)NC4CCCCC4)cc3c(=O)n2C)cs1` gave KB-3-1 tox inactive, KB-V1 MDR tox inactive and PINK1 modulator 1.6%.
CCc1ccccc1NC(=O)C(CC)Sc1nc2cc3c(cc2c(=O)n1Cc1ccco1)OCO3 (configuration not stated) was read as KB-3-1 tox inconclusive, SW480 rerep 14.6µM*, KB-V1 MDR tox 3.66µM*, PINK1 modulator inconclusive and MCF10A rereplic 6.51µM*.
Screening COc1ccc2cc(C#N)c(SCC(=O)N3CCCC3)nc2c1 returned KB-3-1 tox inconclusive, SW480 rerep 1.0%[9.22 µM], KB-V1 MDR tox inconclusive, PINK1 modulator -0.5% and MCF10A rereplic 2.5%.
CCCCC(=O)Nc1cc(C)c(O)c(-c2nc3ncccc3o2)c1 was read as PINK1 modulator 1.6%.
For COc1ccc(-c2nc3cccc(C)n3c2NCC2CCCO2)cc1O (configuration not stated) the results were KB-3-1 tox inactive, SW480 rerep -9.8%, KB-V1 MDR tox 11.6µM*, PINK1 modulator -2.1% and MCF10A rereplic 9.2%.
Screening O=C(Nc1ccc(Cl)c(-c2nc3ccccc3[nH]2)c1)c1cccnc1 returned KB-3-1 tox inactive, SW480 rerep 2.8%, KB-V1 MDR tox 20.6µM*, PINK1 modulator -1.5%[38.3 µM] and MCF10A rereplic 1.4%.
